Experimental data: PubChem BioAssay (EPA / NIEHS)
Activity calls are given as the source filed them. How the source made its calls: active means hit-call score of the fitted dose curve at least 0.9, where 1 is the maximum; inactive means score below 0.9.

Assay: CEETOX_H295R_OHPROG: CeeTox H295R High-throughput Steroidogenesis Assay for OH-Progesterone (OHPROG) (AID 2283435)
Conditions: actives raise or lower the signal
Protocol: CEETOX_H295R is a cell-based, multiplexed-readout assay that uses H295R, a human adrenal gland cell line, with measurements taken at 48 hours after chemical dosing in a 96-well plate.CEETOX_H295R_OHPROG is one of 23 assay component(s) measured or calculated from the CEETOX_H295R assay. It is designed to make measurements of hormone induction, a form of inducible reporter, as detected with absorbance signals by HPLC-MS-MS technology.Data from the assay component CEETOX_H295R_OHPROG was analyzed into 1 assay endpoint. This assay endpoint, CEETOX_H295R_OHPROG, was analyzed with bidirectional fitting relative to DMSO as the negative control and baseline of activity. Using a type of inducible reporter, gain or loss-of-signal activity using HPLC-MS-MS was used to understand synthesis of 17alpha-hydroxyprogesterone in H295R cell line at 48hr of chemical exposure. To generalize the intended target to other relatable targets, this assay endpoint is annotated to the steroid hormone intended target family, where the subfamily is progestagens.
Cell culture and media preparation procedures were conducted in accordance with OECD Test No. 456 guidelines, with minor modifications. H295R cells (ATCC CRL-2128) were expanded for 5 passages and frozen in batches in liquid nitrogen. Prior to the steroidogenesis assay, H295R cells were thawed and passed at least 4 times. The maximum passage was 10. Cells were maintained in a 1:1 mixture of DMEM/F12 supplemented with 5ml/L ITS+ Premix (BD Bioscience) and 12.5 ml/L Nu-Serum (BD Bioscience). After seeding cells into 96-well plates at 50-60% confluency, cells were allowed to adhere overnight. Prior to chemical testing, culture medium was replaced with 175 uL medium containing 10 uM forskolin to stimulate steroidogenesis for 48 hours. Following prestimulation, forskolin medium was replaced with medium containing test chemical solubilized in DMSO (ensuring a final concentration of 0.1% DMSO). Test chemicals were incubated for 48 hours, then the medium was removed and split into 2 vials containing approximately 75uL each, and stored at -80 C prior to hormone analysis. For steroid quantification, media samples were shipped to OpAns, LLC (Durham, NC) on dry ice, and samples were thawed to room temperature prior to liquid-liquid extraction. Steroid hormones were extracted from media samples using methyl tertbutyl ether (MTBE). An extra derivatization with dansyl chloride was included for estrogen (estrone and estradiol) detection only. Steroid hormones were separated by HPLC, eluted using a reverse phase C18 gradient with electrospray positive ionization, followed by quantification by tandem mass spectrometry (MS/MS). Data were acquired on a MassHunter Workstation Acquisition version B03.01 (Agilent Technologies, Inc.) and processed using MassHunter Quantitative Analysis for QQQ. Accuracy was determined for each hormone analyte from 3 standards to determine upper and lower limits of quantification (ULOQ and LLOQ, respectively) using a 7-point standard curve. Precision and accuracy of the extraction and quantification methods were calculated as the percent relative standard deviation (%RSD) of the spiked standards and percent spiked standard recovered, respectively. […] Test medium was removed following chemical exposure, and cell viability was evaluated in the same wells by MTT. MTT procedures were as follows: after removal of test medium, 500 uL of 0.5 mg/ml of 3-[4,5-dimethylthiazol-2-y]2,5-diphenyltetrazoliumbromide solution was added to the cells. Following a 4-hour incubation at 37 C and 5% CO2 to allow formazan-crystal formation, the MTT solution was removed and blue formazan salt crystals were solubilized using 500uL anhydrous isopropanol with shaking for 20 minutes. Absorbance was read at 570 and 650nm using a Packard Fusion microplate reader. Background correction of absorbance units was used to determine percent change relative to controls. […]

Compound | AC50 | outcome
Cc1ccc2oc(CN(Cc3ccccc3)C(=O)Nc3c(F)cc(F)cc3F)c(-c3ccc(Cl)cc3)c2c1 | 4.83 µM (active) | –
Clc1ccccc1C(c1ccccc1)(c1ccccc1)n1ccnc1 | 0.0684 µM (active) | –
CCCCCCCCN(C)CCCCCCCC | 50 µM (active) | –
CC(=O)N1CCN(c2ccc(OC[C@H]3CO[C@](Cn4ccnc4)(c4ccc(Cl)cc4Cl)O3)cc2)CC1 | 0.49 µM (active) | –
CC(C)(c1cc(Br)c(O)c(Br)c1)c1cc(Br)c(O)c(Br)c1 | 4.41 µM (active) | –
CCCCCCCCOC(=O)c1cc(O)c(O)c(O)c1 | – | inactive
Cc1oc2c(NC(=O)c3c(Cl)cccc3Cl)cccc2c1C(C)(C)O | 3.07 µM (active) | –
CO[C@H]1/C=C/O[C@@]2(C)Oc3c(C)c(O)c4c(O)c(c(/C=N/N5CCN(C)CC5)c(O)c4c3C2=O)NC(=O)/C(C)=C\C=C\[C@H](C)[C@H](O)[C@@H](C)[C@@H](O)[C@@H](C)[C@H](OC(C)=O)[C@@H]1C | – | inactive
Clc1cc(Cl)c2c(c1)N=C1CCCCCN1C2 | – | inactive
Oc1ccc2ccccc2c1 | 13.8 µM (active) | –
O=C(Nc1ccc(Cl)cc1)Nc1ccc(Cl)c(Cl)c1 | 0.418 µM (active) | –
COc1cccc([C@H](O)C2CCN(CCc3ccc(F)cc3)CC2)c1OC | 19.7 µM (active) | –
CC(C)(C)c1cc(/C=C2\SC(N)=NC2=O)cc(C(C)(C)C)c1O | 0.67 µM (active) | –
Cc1c2ccccc2c(C)c2c1ccc1ccccc12 | – | inactive
O=C1c2ccccc2C(=O)N1CCc1noc(-c2ccc(CN3CCCCCC3)s2)n1 | – | inactive
CCCCCCCCCCCC[N+](C)(C)C | – | inactive
O=c1c(-c2ccc(O)cc2)coc2cc(O)cc(O)c12 | 30.5 µM (active) | –
CN1C(=O)N(c2ccccc2Br)Cc2cnc(Nc3ccc4c(c3)OCC(CO)O4)nc21 (centres undefined) | – | inactive
NC(=O)c1nc(-c2cccc(-c3cc(F)ccc3OCC(F)(F)C(F)(F)F)c2)n[nH]1 | – | inactive
Cc1cc2c(cc1C(F)(F)F)N(C(=O)Nc1ccc(Oc3cccnc3C)nc1)CC2 | 0.591 µM (active) | –
OC12N=C(c3ccccc3)SC1Cc1cc(Cl)ccc12 (centres undefined) | – | inactive
O=C(O)Cn1c(=O)n(Cc2ccc(Br)cc2F)c(=O)c2ccc(Cl)cc21 | – | inactive
O=C1CCC(C2CCCCC2)CC1 | 76.8 µM (active) | –
CCCCOC(=O)c1ccc(O)cc1 | 5 µM (active) | –
